# High-throughput results from PubChem.
# The list is not random: actives were taken first. Their share in the collection is about 1.5%.
# NOD2-RIPK2 inh = NOD2-RIPK2 protein interaction inhibition | O43353 | CHO BLA complementation NOD2-RIPK2, CCF4 ratio | inhibition, % at 4.98 µM | 0.38% of 360,000 active; in the data active means inhibition above about 21%;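 further: 0% = vehicle only and 100% = reference blocker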
# Target sequence (O43353 whole entry, looked up): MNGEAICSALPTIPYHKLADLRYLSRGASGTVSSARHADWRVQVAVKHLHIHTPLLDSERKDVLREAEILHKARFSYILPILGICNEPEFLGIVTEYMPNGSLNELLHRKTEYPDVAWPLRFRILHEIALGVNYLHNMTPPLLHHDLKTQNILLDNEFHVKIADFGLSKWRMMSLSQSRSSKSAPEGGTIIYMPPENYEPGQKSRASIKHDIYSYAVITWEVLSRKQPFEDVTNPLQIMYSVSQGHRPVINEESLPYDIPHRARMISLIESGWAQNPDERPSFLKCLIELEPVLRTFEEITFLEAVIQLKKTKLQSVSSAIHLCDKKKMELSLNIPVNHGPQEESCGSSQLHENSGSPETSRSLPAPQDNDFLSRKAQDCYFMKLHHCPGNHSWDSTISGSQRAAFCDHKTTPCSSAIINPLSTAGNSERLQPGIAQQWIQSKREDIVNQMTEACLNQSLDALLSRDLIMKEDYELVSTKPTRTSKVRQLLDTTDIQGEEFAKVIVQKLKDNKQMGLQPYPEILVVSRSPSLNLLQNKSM
# Myeloid diff 2 = myeloid differentiation induction; ER-HoxA9 myeloid progenitors, lysozyme-GFP differentiation, flow cytometry; 1% of 360,000 active; calls only at 10 µM; AID 624256;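 active means normalized GFP-positive differentiation at or above the plate's own cutoff, the solvent-only control mean plus 3 SD; inconclusive means no clear call, values can overlap the other calls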;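 further: cells exposed to compound for four days before flow analysis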
# TLR9-MyD88 inh = blocks human TLR9 binding to MyD88. Q9NR96+Q99836. CHO BLA complementation TLR9-MyD88, CCF4 FRET ratio. inhibition, % at 4.98 µM. 0.21% of 340,000 active. AID 504734;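 active means inhibition above the mean over all tested compounds plus 3 SD, cut at about 21% in these data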;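 further: 0% = DMSO only wells and 100% = clavulanate BLA inhibitor control wells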
# TLR4 MyD88 comp = inhibitors of human TLR4-MyD88 binding | 0.18% of 200,000 active | HeLa CL3-4 TLR4/MyD88 BLA complementation, FRET ratio | O00206+Q99836 | AID 861 | inhibition, % at 8.4 µM; in the data active means inhibition above about 25%;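 further: 0% = vehicle and 100% = reference inhibitor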
# NOD2 RIPK2 conf = NOD2-RIPK2 interaction inhibition confirmed; shares compounds with NOD2-RIPK2 inh; CHO cells, NOD2-RIPK2 BLA complementation, CCF4 FRET; inhibition, % at 4.98 µM; 70% of 1,200 active; AID 624370;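 active means mean inhibition across replicates above a set limit taken from the earlier primary screen, cut at about 21% in these data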;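 further: 0% = DMSO-only wells and the high end = clavulanate BLA-blocked wells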
# NOD2 BLA counter = counter-screen for NOD2-RIPK2 interaction inhibitors: BLA reporter; 57% of 1,200 active; shares compounds with NOD2-RIPK2 inh; inhibition, % at 4.98 µM; CHO BLA reporter, CCF4 FRET ratio, counterscreen;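 active means mean inhibition above the low-control mean inhibition plus three low-control SD, cut at about 11% in these data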;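 further: 0% = DMSO only wells and 100% = clavulanate high control wells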
# Starred values were filed as active, the others as inactive; i = inactive; u = inconclusive; x = no result shown; + = active, no number.
SMILES,NOD2-RIPK2 inh,Myeloid diff 2,TLR9-MyD88 inh,TLR4 MyD88 comp,NOD2 RIPK2 conf,NOD2 BLA counter
CCCCN(C)c1c(C)nc2ccc(C(=O)Nc3ccc(OC)c(OC)c3)cn12,-4.8,i,x,x,x,x
CN1CCc2c(sc(/N=C/c3cc(Cl)ccc3O)c2C#N)C1,-15.6,i,-9.4,x,x,x
Cc1[nH]nc(-c2cccnc2)c1N=NN(C)C,36.5*,x,15.0,x,18.8,-1.4
COc1ccc(C)c2sc(NC(=O)c3cccc(N4C(=O)CCC4=O)c3)nc12,21.7*,i,-0.9,x,2.7,-1.6
CNc1c2cccc(C)c2nc2c(C(=O)NCCN(C)C)cccc12,40.8*,x,6.7,x,58.0*,28.6*
NC(c1csc(Nc2cc(NCCCO)ncn2)n1)c1ccccc1Cl (stereo not given),-1.7,i,x,x,x,x
CN(C)c1ccc(/C=C/c2cccc[n+]2[O-])cc1,26.4*,i,x,x,-24.3,8.1
COC(=O)CCNC(=O)c1ccc2nc(Cc3ccc(OC)c(OC)c3)oc2c1,21.5*,i,9.2,x,-2.9,0.3
Cc1cccc(C)c1NC(=O)C(CCc1ccccc1)n1c(=O)c(-c2cc3ccccc3[nH]2)nc2ccccc21 (stereo not given),44.7*,i,x,x,41.3*,67.2*
COc1cc2c3nnc(-c4ccc(F)cc4)c-3cn(Cc3ccccc3)c2cc1OC,66.5*,+,12.0,21.8,66.0*,66.4*
CCCc1nnc(NC(=O)c2nc(S(=O)(=O)Cc3cccc(C)c3)ncc2Cl)s1,19.6,i,1.0,x,x,x
C=C1CC2(OC1=O)c1ccccc1CCc1ccccc12,83.8*,u,15.6,x,89.6*,25.2*
CCC(=O)Nc1c(C#N)c2nc3ccccc3nc2n1-c1ccc(C)cc1,-3.7,i,5.8,x,x,x
O=S(=O)(NCCS(=O)(=O)N1CCN(c2ccc(F)cc2)CC1)c1ccc(F)cc1,5.0,i,-3.5,x,x,x
O=C1C(O)=CC(=C(c2ccccc2)c2ccccc2)c2ccccc21,34.3*,i,8.9,x,1.1,-2.7
O=C1C=C(c2ccccc2)C(=O)N1Nc1ccccc1,48.6*,i,19.5,1.8,78.0*,2.7
O=C(Nc1ccc2nc3n(c(=O)c2c1)CCCCC3)c1c(F)ccc([N+](=O)[O-])c1F,22.7*,u,10.9,x,22.9*,-1.7
COc1ccc(Cc2c(C3CCCCC3)nc3c(Cl)cc(C(F)(F)F)cn23)c(C)c1,-7.0,i,x,x,x,x
C/C(=N\NC(=O)c1cc(-c2ccncc2)nc2ccccc12)c1ccc(N2CCOCC2)cc1,24.3*,i,7.4,-11.7,5.5,1.7
Cc1ccc(S(=O)(=O)SCCCSS(=O)(=O)c2ccc(C)cc2)cc1,36.1*,i,1.5,x,42.5*,2.5
Cc1ccc(NN2C(=O)C=C(c3ccc(Cl)cc3)C2=O)cc1,50.6*,i,14.9,1.5,82.3*,10.5*
CCOC(=O)C1(NC(=O)C2(N3C(=O)c4ccccc4C3=O)CCCC2)CCCC1,-4.0,i,4.7,x,x,x
COc1ccc(NC(=O)C2(C)CCN2Cc2cccc(OC)c2F)cc1OC (stereo not given),-7.0,i,x,x,x,x
Cc1nc([N+](=O)[O-])c(Br)n1Cc1ccc(Cl)c(Cl)c1,23.3*,x,7.9,12.6,42.6*,-3.8
Cc1nc([N+](=O)[O-])c(Br)n1CC(=O)c1ccc(Cl)cc1,15.4,i,-3.3,6.7,x,x
SMILES,NOD2-RIPK2 inh,Myeloid diff 2,TLR9-MyD88 inh,TLR4 MyD88 comp,NOD2 RIPK2 conf,NOD2 BLA counter
CCCCCNC(=O)C(c1ccncc1)n1c(=O)c(-c2cc3ccccc3[nH]2)nc2ccccc21 (stereo not given),50.1*,i,x,x,50.6*,68.7*
CC(C)(C)NC(=O)C(CCc1ccccc1)n1c(=O)c(-c2cc3ccccc3[nH]2)nc2ccccc21 (stereo not given),43.8*,i,x,x,40.3*,66.2*
COc1cc(NC(=O)CSc2ncnc3c2cnn3Cc2ccccc2)cc(OC)c1,9.5,i,-6.4,4.1,x,x
Cc1[nH]n(-c2ccccc2)c(=O)c1C=Nc1cccc2cccnc12,31.5*,i,19.3,12.0,34.5*,31.5*
CN(c1ccccc1)S(=O)(=O)c1ccc(C(=O)NCC(c2ccco2)N2CCCCC2)cc1 (stereo not given),24.6*,i,8.1,x,1.7,-2.4
COc1ccc(CCNC(=O)c2ccc(CSc3ccc(Cl)cc3)o2)cc1OC,-13.7,i,x,x,x,x
COc1cccc(NC(=O)Nc2nnc([C@H]3C[C@H](O)[C@@H](CO)O3)s2)c1,-2.2,i,x,x,x,x
CC1(C(=O)Nc2ccc3c(c2)OCCO3)CSCC(=O)N1CC(F)(F)F (stereo not given),5.8,i,x,x,x,x
O=C(C(=O)N1CCN(c2ccccc2)CC1)c1ccccc1,-9.4,i,x,x,x,x
O=C(COc1ccccc1)Nc1nc(-c2cccs2)cs1,5.4,i,5.8,9.4,x,x
COc1ccc(C2=CCCCCC2)cc1OC,4.3,i,-12.7,x,x,x
COc1ccc(C(=O)N/N=C/c2sc3ccccc3c2O)cc1,21.8*,i,9.6,-0.8,10.0,10.2
O=C1C(=C(c2ccccc2)N2CCOCC2)Cc2ccccc21,83.7*,i,14.6,x,85.2*,6.0
COc1ccc(NS(=O)CCCc2ccccc2)cc1 (stereo not given),-11.7,i,x,x,x,x
CCc1nc2ccc(C(=O)Nc3cccc(NS(C)(=O)=O)c3)cn2c1N(C)CCN1CCOCC1,-4.4,i,x,x,x,x
COc1ccc(C2=CC(=O)N(Nc3ccccc3)C2=O)cc1,42.2*,i,x,5.3,55.4*,-0.4
O=C(NCC1CC1)c1ccc(Oc2cc(Cl)cc(Cl)c2)o1,-6.0,i,-4.0,x,x,x
CCn1cc(C(=O)NCC(OC)OC)c(=O)c2cc(S(=O)(=O)N3CCCC3)ccc21,3.6,i,0.8,x,x,x
CCOC(=O)c1c(CN2CCNCC2)nc2ccc(Cl)cc2c1-c1ccccc1,20.9*,i,-7.1,x,19.2,-2.8
COc1ccc(Nc2nc3cc(C)ccc3cc2C#N)cc1,21.2*,+,3.9,x,5.6,16.8*
Fc1ccc(/C=C2\CCCC3=C2Nc2ncnn2C3c2ccc(F)cc2)cc1 (stereo not given),25.8*,u,4.9,-9.8,10.6,13.9*
CC(=O)Oc1c(-c2ccco2)oc2ccccc2c1=O,27.5*,i,20.0,7.6,31.4*,30.2*
Cc1ccc(O)c(C2=Nc3ccccc3N=C(c3ccco3)C2)c1,23.2*,i,12.1,-4.1,8.5,46.3*
O=C(CCn1c(=O)oc2ccccc21)Nc1ccc(N2CCOCC2)cc1,-0.8,i,2.6,x,x,x
